# Hits are enriched below; roughly 2.8% of the tested compounds scored in any of these assays.
# Pol iota inh = qHTS for Inhibitors of Polymerase Iota | DNA polymerase iota (Homo sapiens), Q9UNA4 | Pol iota fluorescent replication assay, 10 min | Potency, µM (top dose mostly 115 µM), inactives show at the top dose activity, negative = inhibition, hits mostly inhibitors | actives 1% (n = 390,000) | AID 588590, 2011; also: potency is read from the fitted curve at half-maximal effect
#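 Pol iota at 10 nM preincubated 15 min with compounds at room temperature; reaction started with fluorescent substrate, 50 nM final. Fluorescence read kinetically at 0 and 10 min; buffer-only wells as negative control.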
# POLB inh = qHTS Assay for Inhibitors of DNA Polymerase Beta | P06746 | Pol beta primer extension/strand displacement, fluorescence kinetic | Potency, µM (highest dose often 114 µM), for inactives: at the top dose activity change, negative = inhibition, usual class: inhibitors | actives 1.3% (n = 340,000); also: potency is read from the fitted curve at half-maximal effect; % is scaled to controls: 0 for no effect and ±100 for the full control effect
#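 Pol beta (10 nM) and compounds were preincubated 15 min at room temperature, then 50 nM substrate (final) started primer extension/strand displacement. Reads were taken at 0 and 10 min; concentration-response data were fitted to a four-parameter Hill equation.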
# PI5P4K alpha inh = qHTS for Inhibitors of phosphatidylinositol 5-phosphate 4-kinase (PI5P4K); AID 652105, 2013; PI5P4Kalpha enzyme, ADP-Glo luminescence, 60 min; active compounds read low; Phosphatidylinositol 5-phosphate 4-kinase type-2 alpha (Homo sapiens), P48426; max response, %; actives 1.2% (n = 330,000); active = max response of -50% or lower; inconclusive = between -30% and -50%; inactive = -30% or higher; also: value at the top dose of about 77 µM; % is scaled to controls: 0 for no effect and ±100 for the full control effect
#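 Compounds were pin-transferred onto PI5P4Kalpha and substrate in HEPES pH 7.4 buffer with EGTA, CHAPS and 5% DMSO. ATP (5 microM final) started the reaction, which ran 60 minutes at room temperature before ADP-Glo detection.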
# WRN inhibitor = qHTS for Inhibitors of WRN Helicase; WRN helicase unwinding, fluorescent forked duplex, kinetic; Potency, µM (doses to about 114 µM), for inactives: at the top dose activity change, negative = inhibition, actives largely listed as inhibitors; actives 0.46% (n = 360,000); AID 651768, 2012; also: potency is read from the fitted curve at half-maximal effect; % is scaled to controls: 0 for no effect and ±100 for the full control effect; nearly all actives have a fitted effect of over 55% in size
#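 WRN at 20 nM final preincubated with compound 15 min at room temperature; reaction started with 100 nM fluorophore/quencher forked duplex oligonucleotide and 2 mM ATP final. Unwinding followed kinetically by red fluorescence (ex 525, em 598 nm).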
# POLK inh = qHTS for Inhibitors of Polymerase Kappa; purified Pol kappa, fluorescent DNA synthesis assay, 10 min; Potency, µM (doses to about 107 µM), for the others: at the top dose activity, negative = inhibition, hits mostly inhibitors; actives 0.53% (n = 400,000); also: potency is read from the fitted curve at half-maximal effect; % is scaled to controls: 0 for no effect and ±100 for the full control effect
# Target sequence (Q9UBT6 whole entry, looked up): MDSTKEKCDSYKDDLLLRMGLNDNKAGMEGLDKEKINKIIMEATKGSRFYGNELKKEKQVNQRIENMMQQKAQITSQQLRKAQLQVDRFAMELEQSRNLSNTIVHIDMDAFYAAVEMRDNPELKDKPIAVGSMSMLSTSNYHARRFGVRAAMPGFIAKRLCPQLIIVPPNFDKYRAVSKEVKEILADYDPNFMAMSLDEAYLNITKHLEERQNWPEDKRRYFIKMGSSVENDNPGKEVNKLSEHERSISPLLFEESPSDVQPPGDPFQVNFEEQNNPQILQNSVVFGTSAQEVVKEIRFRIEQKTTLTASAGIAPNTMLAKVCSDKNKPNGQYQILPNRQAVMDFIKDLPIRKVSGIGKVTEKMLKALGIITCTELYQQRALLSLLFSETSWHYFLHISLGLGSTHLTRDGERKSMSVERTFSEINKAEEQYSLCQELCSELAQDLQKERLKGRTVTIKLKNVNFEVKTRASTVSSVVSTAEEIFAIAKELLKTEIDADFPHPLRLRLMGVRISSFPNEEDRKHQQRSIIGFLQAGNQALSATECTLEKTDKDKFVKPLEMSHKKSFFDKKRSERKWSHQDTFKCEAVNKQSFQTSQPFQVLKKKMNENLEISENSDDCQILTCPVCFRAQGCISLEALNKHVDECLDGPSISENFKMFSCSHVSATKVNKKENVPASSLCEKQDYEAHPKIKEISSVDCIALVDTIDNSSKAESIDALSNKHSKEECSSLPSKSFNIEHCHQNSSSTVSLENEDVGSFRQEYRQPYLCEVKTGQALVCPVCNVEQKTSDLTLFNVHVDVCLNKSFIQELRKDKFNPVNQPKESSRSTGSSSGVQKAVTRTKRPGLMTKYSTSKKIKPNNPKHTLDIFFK
#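 10 nM Pol kappa preincubated 15 min at room temperature with compounds, then reaction started with substrate at 50 nM final. Fluorescence read kinetically at 0 and 10 min; buffer-only wells served as negative control.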
# Pol eta inh = qHTS for Inhibitors of Polymerase Eta; DNA polymerase eta (Homo sapiens), Q9Y253; recombinant Pol eta, fluorescent DNA replication assay; actives 1.2% (n = 390,000); Potency, µM (top dose mostly 114 µM), without a hit: at the top dose activity change, negative = inhibition, hits mostly inhibitors; also: potency is read from the fitted curve at half-maximal effect; % is scaled to controls: 0 for no effect and ±100 for the full control effect
#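 Fluorescent replication assay: 50 nM final substrate added after a 15 min room-temperature compound preincubation with 10 nM enzyme. Signal taken at 0 min and again at 10 min.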
# * = called active by the depositor; ? = inconclusive; . = not tested or not shown; ! = a repeat was not active; [ ] = dose if it differs, or a comment. Unless noted, calls follow the shape of the dose curve; as a rule, active = well fitted curve in the direction sought with a large enough effect; inconclusive = small, poorly fitted or top-dose-only effect, or another doubt; inactive = no such curve, though single readings can be large; an effect the other way counts as inactive or inconclusive.
SMILES,Pol iota inh,POLB inh,PI5P4K alpha inh,WRN inhibitor,POLK inh,Pol eta inh
CCOC(=O)c1c(C)oc2nc(C)nc(NCC3CCN(Cc4ccc(Cl)cc4)CC3)c12,-13.7%,0.1%,.,.,0.2%,-11.4%
Cc1ccc(C)c(-n2c3nc(=O)n(C)c(=O)c-3cc3ccccc32)c1,9.8%,12.8%,-3.3,2.9%,9.0%,-8.2%
Cc1cccc(C(=O)Nc2ccc(C(=O)N/N=C/c3ccc4c(c3)OCO4)cc2)c1,0.9%,35.5µM*,-13.7,7.4%,-1.7%,-8.6%
Cc1ccc2c(c1)C1OCCC1C1N2C(=O)C2C(C(=O)O)C3C=CC21O3 (centres undefined),?,39.8µM*,.,-13.9%,-29.7%,?
COc1cccc(CNC(=O)C2CCN(c3ncnc4c3nc3n4CCCCC3)CC2)c1,?,100µM*!,-2.0,-5.4%,-21.0%,-3.5%
O=c1c(-c2ccc(Cl)cc2)coc2c(CN3CCCCC3)c(O)ccc12,31.6µM*,16.2%,6.3,2.6%,-6.4%,-3.9%
CCc1nnc2c3ccccc3nc(Nc3ccc(F)cc3C)n12,40.2%,82.0%,.,.,1.7%,1.3%
COc1cc(/C=N\NC(=O)c2ccc(-c3ccccc3)cc2)cc(OC)c1O,31.6µM*,25.1µM*,-9.4,-10.7%[11.6 µM],?,?
Cc1cccc(N2CCN(S(=O)(=O)c3ccc4[nH]c(=O)ccc4c3)CC2)c1C,?,-18.5%,-1.7,-6.9%,-25.9%,4.5%
Cc1ccc(S(=O)(=O)C(CNC(=O)Cc2ccc(Cl)cc2)c2cccs2)cc1 (centres undefined),-5.6%,40.6%,.,.,-24.0%[60.1 µM],-14.2%
Cc1ccc2oc(-c3cc(NC(=O)c4ncn[nH]4)ccc3O)nc2c1,34.5%,?,?,-10.3%[11.6 µM],-7.7%,44.7µM*
CCn1cnc2sc(-c3ccccc3)cc2c1=O,-1.6%,0.5%,0.0,3.8%,1.5%,0.9%
O=C(O)Cn1cc(/C=N/NC(=O)c2cc3cc(Br)ccc3o2)c2ccccc21,70.8µM*,?,-74.8*,?,-24.7%,-22.2%
CCc1ccc(NC(=O)c2ccc3c(c2)C(=O)N(Cc2ccco2)C3=O)cc1,?,20µM*,?,-26.7%,50.1µM*,20µM*
COc1cccc(N2CCN(C(=O)NC3CCCCC3)CC2)c1,18.5%,0.1%,-1.5,8.4%,-5.1%,-2.9%
Cc1ccc(C(C[N+](=O)[O-])c2c(C)[nH]n(-c3ccccc3)c2=O)cc1 (centres undefined),1.12µM*,28.5%,3.9,?,2.1%,-9.3%
O=C(NCCc1ccc(Cl)cc1)c1ccc(CSCc2cccc(Cl)c2)o1,-4.2%,-0.2%,.,.,-10.2%[60.1 µM],-15.4%
O=C(Nc1ccccc1)Nc1ccc(O)c2ccccc12,?,.,-51.6*,1.3%,-3.2%,-15.6%
CCN(CC)c1ccc(NC(=O)C2CCN(c3nnc(-n4cccc4)s3)CC2)c(C)c1,?,25.1µM*,.,.,-9.0%,1.6%
CCc1c(C)nc(N2CCN(c3ccc(F)cc3)CC2)[nH]c1=O,1.5%,10.1%,-0.6,2.5%,-4.8%,-18.0%
CCC(=O)N1c2nc(C(C)C)nn2C2(CCCCC2)[C@@H]2CCCC[C@@H]21,36.4%,-0.4%,.,.,-14.9%,-8.0%
COc1ccc(C(C)=O)cc1CSCCC(=O)O,-1.9%,37.8%,-9.1,-10.3%,-9.3%,-16.9%
Cc1nnc(N2CCN(c3ccccc3)CC2)[nH]c1=O,-13.0%,8.0%,-54.9*,?,-9.0%,-20.9%
COc1cc(/C=C2\C(=N)N3N=C(S(C)(=O)=O)SC3=NC2=O)ccc1OCCOc1ccccc1C,48.5%,50.1µM*,-56.6*,50.1µM*,-16.6%,50.1µM*
COc1ccccc1OCCCSc1nc(-c2ccc(C(C)(C)C)cc2)nc2cc(=O)[nH]n12,?,?,.,.,?,79.4µM*
CC(=O)N1CCC2(CC1)OC(=O)C(C)=C2C(=O)NCc1ccc(Cl)cc1,-5.9%,-2.1%,.,.,-14.8%,0.4%
Cc1ccc(-c2noc(CN(C3CCCCC3)S(=O)(=O)c3ccc(Cl)cc3)n2)cc1,30.6%,-12.1%,.,.,-13.4%,-16.5%

# High-throughput results from PubChem BioAssay.
